Results as given in PubChem BioAssay (NCI).
Several values for one entry are separate records, joined by “and”; a condition that tells them apart may be missing. Equal entries are not always repeated. About 83,000 compounds went through this panel and 20% of them were active in at least one assay; those are over-represented in the sample as a whole.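 Activity criterion: percent growth below 10, measured after cells in 96-well plates were exposed to a single compound concentration for 48 hours.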 Activity calls are given as the source filed them. Where a SMILES comes first, the peptide text is derived from it. [ ]: non-standard residue; d: D form. ξ: configuration not given here. ξV = CC(C)C(N)C(=O)O

Tests used:
Assay in all cases: NCI-60 one-dose screen, 48 h (100 = growth as untreated, 0 = no growth, -100 = all killed)
HCT-15 colon = details: 10 µM
HT29 colon = details: 10 µM
SNB-75 CNS = details: 10 µM
SNB-19 CNS = details: 10 µM
U251 CNS = details: 10 µM unless noted
PC-3 prostate = details: 10 µM
SK-MEL-5 melanoma = details: 10 µM unless noted
UACC-62 melanoma = details: 10 µM
LOX IMVI melanoma = details: 10 µM unless noted
SK-MEL-28 melanoma = details: 10 µM
SK-MEL-2 melanoma = details: 10 µM
EKVX NSCLC = details: 10 µM
SN12C renal = details: 10 µM
UO-31 renal = details: 10 µM
TK-10 renal = details: 10 µM
ACHN renal = details: 10 µM
CAKI-1 renal = details: 10 µM
A498 renal = details: 10 µM
CCRF-CEM leukemia = details: 10 µM
MOLT-4 leukemia = details: 10 µM

| Structure (SMILES) | growth (HCT-15 colon) | growth (HT29 colon) | growth (SNB-75 CNS) | growth (SNB-19 CNS) | growth (U251 CNS) | growth (PC-3 prostate) | growth (SK-MEL-5 melanoma) | growth (UACC-62 melanoma) | growth (LOX IMVI melanoma) | growth (SK-MEL-28 melanoma) | growth (SK-MEL-2 melanoma) | growth (EKVX NSCLC) | growth (SN12C renal) | growth (UO-31 renal) | growth (TK-10 renal) | growth (ACHN renal) | growth (CAKI-1 renal) | growth (A498 renal) | growth (CCRF-CEM leukemia) | growth (MOLT-4 leukemia) |
| --- | --- | --- | --- | --- | --- | --- | --- | --- | --- | --- | --- | --- | --- | --- | --- | --- | --- | --- | --- | --- |
| COC1OCC(O)C(O)C1O (stereo not given) | 98.5% (inactive) | 104% (inactive) | 80.8% (inactive) | 113% (inactive) | 94.5% (inactive) | 92.4% (inactive) | 101% (inactive) | 105% (inactive) | 95.3% (inactive) | 106% (inactive) | 114% (inactive) | 99.1% (inactive) | 103% (inactive) | 86.2% (inactive) | 92.9% (inactive) | 111% (inactive) | 89.7% (inactive) | 84.5% (inactive) | 107% (inactive) | 101% (inactive) |
| O=C(C(=Cc1ccccc1)C(=O)c1ccccc1)c1ccccc1 | 28.1% (inactive) and 88.8% (inactive) | 47.1% (inactive) and 91.2% (inactive) | 69.7% (inactive) and 81.4% (inactive) | 46.9% (inactive) and 92.4% (inactive) | 86.2% (inactive) | 48.3% (inactive) and 77.7% (inactive) | 66.6% (inactive) and 94.4% (inactive) | 48.8% (inactive) and 66.7% (inactive) | -56.4% (active) and 77.5% (inactive) | 60.4% (inactive) and 105% (inactive) | 90% (inactive) and 83.2% (inactive) | 79.2% (inactive) and 103% (inactive) | 78.6% (inactive) and 82.7% (inactive) | 60.9% (inactive) and 87.8% (inactive) | 124% (inactive) and 87.7% (inactive) | 62.3% (inactive) and 85.8% (inactive) | 84.5% (inactive) and 86.8% (inactive) | 72.2% (inactive) and 88.6% (inactive) | 10.8% (inactive) and 81.8% (inactive) | 10.6% (inactive) and 85.4% (inactive) |
| CC(C)C(NC(=O)CN)C(=O)O (stereo not given) (H-Gly-[ξV]-OH) | 109% (inactive) and 106% (inactive) | 101% (inactive) and 100% (inactive) | 104% (inactive) and 84.7% (inactive) | 106% (inactive) | 102% (inactive) and 98.9% (inactive) | 92.6% (inactive) and 88.6% (inactive) | 104% (inactive) and 102% (inactive) | 104% (inactive) and 94.5% (inactive) | 101% (inactive) and 102% (inactive) | 109% (inactive) and 107% (inactive) | 108% (inactive) and 109% (inactive) | 102% (inactive) and 103% (inactive) | 104% (inactive) and 100% (inactive) | 84% (inactive) | 103% (inactive) and 93.9% (inactive) | 102% (inactive) and 109% (inactive) | 96.4% (inactive) and 97.1% (inactive) | 102% (inactive) and 99.9% (inactive) | 91.9% (inactive) and 96% (inactive) | 79.2% (inactive) and 101% (inactive) |
| CCCCCCCCCCCC[N+](C)(C)Cc1ccccc1 | 90.8% (inactive) | 5.91% (active) | -12.7% (active) | 20.5% (inactive) | 17.3% (inactive) | -18.7% (active) | -87.1% (active) | -41.2% (active) | 25.9% (inactive) | 17.5% (inactive) | -11.9% (active) |  | 10.1% (inactive) | 55.4% (inactive) | -1.57% (active) | 78.7% (inactive) | 82.1% (inactive) | 79% (inactive) | -15.9% (active) | -21.9% (active) |
| N=S(c1ccccc1[N+](=O)[O-])c1ccccc1[N+](=O)[O-] | -49.6% (active) | -32.7% (active) |  | 108% (inactive) | 84.5% (inactive) | 89.4% (inactive) | 50.3% (inactive) | 67.9% (inactive) | 3.28% (active) | 77.5% (inactive) | 89.2% (inactive) | 85.8% (inactive) | 84.9% (inactive) | 5.99% (active) | 22.4% (inactive) | 2.38% (active) | 85.5% (inactive) | 107% (inactive) | 7.69% (active) | 98.9% (inactive) |
| CO[C@H](C(=O)[C@@H](O)[C@@H](C)O)[C@@H]1Cc2cc3cc(OC4CC(OC5CC(O)C(O)C(C)O5)C(O)C(C)O4)c(C)c(O)c3c(O)c2C(=O)[C@H]1OC1CC(OC2CC(OC3CC(C)(O)C(O)C(C)O3)C(O)C(C)O2)C(O)C(C)O1 (stereo not given in full) | 6.74% (active) | 0.182% (active) | -56.9% (active) | 13.3% (inactive) | 9.37% (active) | 10.5% (inactive) |  | -58.6% (active) | 7.02% (active) |  | -43.9% (active) | 16.8% (inactive) | 24.8% (inactive) | -4.43% (active) | 9.9% (active) | 3.72% (active) | 17.2% (inactive) |  | 3.86% (active) | 6.22% (active) |
